Where a name gives a salt, the structure may show the parent alone. ± gives the standard deviation of the averaged measurements.
Each compound was assayed on E. coli TESEC Mtb DapB (assay: growth (OD600 after 10 h); higher = more growth (less inhibition)). Settings: arabinose induction (level): High; compound 0.1 mM; raw OD600 reference: median of DMSO wells […], cell-free background 0.041.
Protocol: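 TESEC E. coli strains in which the native enzyme is deleted and replaced by arabinose-inducible Mtb Asd, DapB, CysH or TrpD, each grown in its selective medium. Strains were screened against the Prestwick library at 0.1 mM and 1% DMSO in 384-well format at low and high arabinose induction. Growth is read as OD600 after 10 h in triplicate.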

SMILES	growth
CC(C)C[C@H]1C(=O)N2CCC[C@H]2[C@]2(O)O[C@](NC(=O)[C@@H]3C=C4c5cccc6[nH]c(Br)c(c56)C[C@H]4N(C)C3)(C(C)C)C(=O)N12 [Bromocryptine mesylate]	0.236 ± 0.07
C[C@]12CC[C@H](O)C[C@@H]1CC[C@@H]1[C@@H]2CC[C@]2(C)C(=O)CC[C@@H]12 [Epiandrosterone]	0.152 ± 0.021
O=P1(NCCCl)OCCCN1CCCl (stereo not given) [Ifosfamide]	0.204 ± 0.0083
CCC1(c2ccc(N)cc2)CCC(=O)NC1=O (stereo not given) [Glutethimide, para-amino]	0.189 ± 0.0071
CCC(COC(=O)c1cc(OC)c(OC)c(OC)c1)(c1ccccc1)N(C)C (stereo not given) [Trimebutine]	0.1665 ± 0.0014
CCCCCC[C@H]1C(=O)O[C@H](C)[C@H](NC(=O)c2cccc(NC=O)c2O)C(=O)O[C@@H](C)[C@@H]1OC(=O)CC(C)C [Antimycin A]	0.15 ± 0.018
CN(C)C(=O)Oc1cc(OC(=O)N(C)C)cc(C(O)CNC(C)(C)C)c1 (stereo not given) [Bambuterol hydrochloride]	0.193 ± 0.02
C[C@@H]1C[C@@H]([C@H](O)CC2CC(=O)NC(=O)C2)C(=O)[C@@H](C)C1 [Cycloheximide]	0.231 ± 0.031
C=CCN1CC[C@]23c4c5ccc(O)c4O[C@H]2C(=O)CC[C@@]3(O)[C@H]1C5 [Naloxone hydrochloride]	0.202 ± 0.0047
C[C@H](N)[C@H](O)c1ccc(O)c(O)c1 [Levonordefrin]	0.167 ± 0.003
COc1ccc(C(CN(C)C)C2(O)CCCCC2)cc1 (stereo not given) [Venlafaxine]	0.207 ± 0.0032
COc1ccc(CCN)cc1OC [Homoveratrylamine]	0.188 ± 0.012
CN(C)[C@@H]1C(=O)C(C(N)=O)=C(O)[C@@]2(O)C(=O)C3=C(O)c4c(O)cccc4[C@@](C)(O)[C@H]3[C@H](O)[C@@H]12 [Oxytetracycline dihydrate]	0.0531 ± 0.00076
C[N+]1(C)CCCC(OC(=O)C(O)(c2ccccc2)c2ccccc2)C1 (stereo not given) [Mepenzolate bromide]	0.188 ± 0.0063
O=[N+]([O-])O[C@@H]1CO[C@H]2[C@@H]1OC[C@@H]2O [Isosorbide mononitrate]	0.176 ± 0.0055
C[C@]12COC(=O)C[C@@H]1CC[C@@H]1[C@@H]2CC[C@@]2(C)[C@H]1CC[C@]2(C)O [Oxandrolone]	0.14 ± 0.0074
CCN[C@@H](C)Cc1cccc(C(F)(F)F)c1 [Dexfenfluramine hydrochloride]	0.189 ± 0.0055
c1ccc2c(c1)Nc1ccccc1S2 [Phenothiazine]	0.209 ± 0.034
CO[C@]12C[C@@H](COC(=O)c3cncc(Br)c3)CN(C)[C@@H]1Cc1cn(C)c3cccc2c13 [Nicergoline]	0.227 ± 0.014
COc1cccc(C2(O)CCCCC2CN(C)C)c1 (stereo not given) [Tramadol hydrochloride]	0.188 ± 0.04

Same assay, conditions: arabinose induction (level): Low; compound 0.1 mM; raw OD600 reference: median of DMSO wells 0.227, cell-free background 0.041

SMILES	growth
CC(C)C[C@H]1C(=O)N2CCC[C@H]2[C@]2(O)O[C@](NC(=O)[C@@H]3C=C4c5cccc6[nH]c(Br)c(c56)C[C@H]4N(C)C3)(C(C)C)C(=O)N12 [Bromocryptine mesylate]	0.229 ± 0.018
C[C@]12CC[C@H](O)C[C@@H]1CC[C@@H]1[C@@H]2CC[C@]2(C)C(=O)CC[C@@H]12 [Epiandrosterone]	0.136 ± 0.006
O=P1(NCCCl)OCCCN1CCCl (stereo not given) [Ifosfamide]	0.222 ± 0.026
CCC1(c2ccc(N)cc2)CCC(=O)NC1=O (stereo not given) [Glutethimide, para-amino]	0.226 ± 0.041
CCC(COC(=O)c1cc(OC)c(OC)c(OC)c1)(c1ccccc1)N(C)C (stereo not given) [Trimebutine]	0.191 ± 0.028
CCCCCC[C@H]1C(=O)O[C@H](C)[C@H](NC(=O)c2cccc(NC=O)c2O)C(=O)O[C@@H](C)[C@@H]1OC(=O)CC(C)C [Antimycin A]	0.278 ± 0.058
CN(C)C(=O)Oc1cc(OC(=O)N(C)C)cc(C(O)CNC(C)(C)C)c1 (stereo not given) [Bambuterol hydrochloride]	0.211 ± 0.025
C[C@@H]1C[C@@H]([C@H](O)CC2CC(=O)NC(=O)C2)C(=O)[C@@H](C)C1 [Cycloheximide]	0.258 ± 0.027
C=CCN1CC[C@]23c4c5ccc(O)c4O[C@H]2C(=O)CC[C@@]3(O)[C@H]1C5 [Naloxone hydrochloride]	0.255 ± 0.059
C[C@H](N)[C@H](O)c1ccc(O)c(O)c1 [Levonordefrin]	0.176 ± 0.043
COc1ccc(C(CN(C)C)C2(O)CCCCC2)cc1 (stereo not given) [Venlafaxine]	0.22 ± 0.016
COc1ccc(CCN)cc1OC [Homoveratrylamine]	0.217 ± 0.054
CN(C)[C@@H]1C(=O)C(C(N)=O)=C(O)[C@@]2(O)C(=O)C3=C(O)c4c(O)cccc4[C@@](C)(O)[C@H]3[C@H](O)[C@@H]12 [Oxytetracycline dihydrate]	0.0536 ± 0.0012
C[N+]1(C)CCCC(OC(=O)C(O)(c2ccccc2)c2ccccc2)C1 (stereo not given) [Mepenzolate bromide]	0.226 ± 0.009
O=[N+]([O-])O[C@@H]1CO[C@H]2[C@@H]1OC[C@@H]2O [Isosorbide mononitrate]	0.216 ± 0.03
C[C@]12COC(=O)C[C@@H]1CC[C@@H]1[C@@H]2CC[C@@]2(C)[C@H]1CC[C@]2(C)O [Oxandrolone]	0.154 ± 0.015
CCN[C@@H](C)Cc1cccc(C(F)(F)F)c1 [Dexfenfluramine hydrochloride]	0.246 ± 0.0058
c1ccc2c(c1)Nc1ccccc1S2 [Phenothiazine]	0.236 ± 0.03
CO[C@]12C[C@@H](COC(=O)c3cncc(Br)c3)CN(C)[C@@H]1Cc1cn(C)c3cccc2c13 [Nicergoline]	0.277 ± 0.028
COc1cccc(C2(O)CCCCC2CN(C)C)c1 (stereo not given) [Tramadol hydrochloride]	0.202 ± 0.014

From the supplement of paper PMC9262897, “Low-cost anti-mycobacterial drug discovery using engineered E. coli” (Nature Communications, 2022)
